According to PubChem BioAssay (Tox21):
Where “and” joins values, the source holds several entries; their conditions need not be identical. Identical values can stand only once. Inconclusive results are not listed. A call without a number means that no potency is given here. The source holds several records for some structures; these can differ, active in one and inactive in another. Calls of active or inactive are those of the source. Unless noted, the call rests on the fitted dose curve; in most records, active means well fitted curve in the direction sought with a large enough effect in the repeat runs; inconclusive means weak or mixed curves; inactive means no such curve, though single readings can be large; an effect the other way counts as inactive or inconclusive.

What was measured:
[1] = Human pregnane X receptor (PXR) small molecule agonists, qHTS cell viability counter screen (AID 1346977); further: nearly all actives have a fitted effect of over 50% in size; further: potency means the concentration at half of the fitted maximal effect
Procedure, shortened: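 HepG2 cells stably carrying the PXR-Luc reporter are cultured with 5% charcoal-stripped FBS and treated with compounds for 24hr. CellTiter-Fluor is added at 23hr and fluorescence is read after 1hr.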

[2] = Caspase-3/7 induction in HepG2 cells by small molecules, qHTS assay (AID 1346978); further: nearly all actives have a fitted effect of over 15% in size; further: potency means the concentration at half of the fitted maximal effect
Procedure, shortened: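 Caspase-3/7 induction was measured by Caspase-Glo 3/7 luminescence (30 min, room temperature) after a 17 hr compound exposure of wild-type HepG2 cells seeded at 2,000 per well and pre-incubated 5 hr.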

[3] = Caspase-3/7 induction in CHO-K1 cells by small molecules, qHTS cell viability counter screen (AID 1346979); further: nearly all actives have a fitted effect of over 35% in size; further: potency means the concentration at half of the fitted maximal effect
Procedure, shortened: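 Seeding: 1,500 CHO-K1 cells/well. Rest: 5hr, 37C. Treatment: compounds in DMSO, 16hr. Read: CellTiter-Fluor, 1hr, fluorescence.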

[4] = Caspase-3/7 induction in CHO-K1 cells by small molecules, qHTS assay (AID 1346980); further: nearly all actives have a fitted effect of over 15% in size; further: potency means the concentration at half of the fitted maximal effect
Procedure, shortened: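 Luminescent Caspase-Glo 3/7 read (30min, room temperature) quantified apoptosis induction. Cells were wild-type CHO-K1, treated with compound for 17hr at 37 C and 5% CO2.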

[5] = Caspase-3/7 induction in HepG2 cells by small molecules, qHTS cell viability counter screen (AID 1346981); further: nearly all actives have a fitted effect of over 30% in size; further: potency means the concentration at half of the fitted maximal effect
Procedure, shortened: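 Counter screen for cytotoxicity: HepG2 exposed 16 hr to compounds, then CellTiter-Fluor viability signal (fluorescence, 1 hr reagent incubation).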

[6] = target: Nuclear receptor subfamily 1 group I member 2 (Homo sapiens) (UniProt O75469); experiment: Human pregnane X receptor (PXR) small molecule agonists, qHTS assay (AID 1346982); further: nearly all actives have a fitted effect of over 35% in size
Sequence of Nuclear receptor subfamily 1 group I member 2 (Homo sapiens) (O75469 whole entry, looked up): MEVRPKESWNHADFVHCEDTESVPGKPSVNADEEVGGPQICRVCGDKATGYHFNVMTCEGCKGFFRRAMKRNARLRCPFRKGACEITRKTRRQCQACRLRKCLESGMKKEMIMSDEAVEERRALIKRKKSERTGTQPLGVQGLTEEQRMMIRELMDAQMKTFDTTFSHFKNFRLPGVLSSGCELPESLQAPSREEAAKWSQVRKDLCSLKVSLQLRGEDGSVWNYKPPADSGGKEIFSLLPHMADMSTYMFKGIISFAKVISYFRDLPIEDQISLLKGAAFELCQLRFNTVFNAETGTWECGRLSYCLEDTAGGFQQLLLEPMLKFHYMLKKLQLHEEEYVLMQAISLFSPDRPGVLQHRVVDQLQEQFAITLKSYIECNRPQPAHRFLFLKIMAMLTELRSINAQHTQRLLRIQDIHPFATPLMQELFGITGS
Procedure, shortened: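 Luminescence (ONE-Glo, 30 min RT) after 24 hr compound exposure of PXR-Luc HepG2 cells; cells rested 5 hr post-plating in 5% charcoal-stripped FBS medium.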

[7] = target: Acetylcholinesterase (Homo sapiens) (UniProt P22303); experiment: Acetylcholinesterase (AChE) small molecule antagonists: colormetric cell-based qHTS assay (AID 1347395; calls by dose curve; further: nearly all actives have a fitted effect of over 30% in size; further: potency means the concentration at half of the fitted maximal effect)
Sequence of Acetylcholinesterase (Homo sapiens) (P22303 whole entry, looked up): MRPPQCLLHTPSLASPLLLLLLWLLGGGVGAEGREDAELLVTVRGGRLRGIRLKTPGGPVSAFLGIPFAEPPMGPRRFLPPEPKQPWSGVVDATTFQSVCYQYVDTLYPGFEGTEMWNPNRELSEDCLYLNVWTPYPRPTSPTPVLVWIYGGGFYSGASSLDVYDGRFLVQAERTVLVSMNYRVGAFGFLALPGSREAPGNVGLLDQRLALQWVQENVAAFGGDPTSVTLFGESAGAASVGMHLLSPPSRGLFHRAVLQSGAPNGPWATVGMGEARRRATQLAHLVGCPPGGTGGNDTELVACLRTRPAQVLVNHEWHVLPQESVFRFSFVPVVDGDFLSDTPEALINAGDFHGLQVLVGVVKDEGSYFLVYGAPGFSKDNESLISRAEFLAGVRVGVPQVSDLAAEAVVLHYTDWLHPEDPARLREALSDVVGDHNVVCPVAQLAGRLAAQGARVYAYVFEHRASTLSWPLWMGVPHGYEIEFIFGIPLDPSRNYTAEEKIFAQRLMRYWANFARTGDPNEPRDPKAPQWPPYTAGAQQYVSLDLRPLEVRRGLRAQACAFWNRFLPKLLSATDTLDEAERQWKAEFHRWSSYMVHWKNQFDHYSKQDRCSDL
Procedure, shortened: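 Quantitative HTS in attached SH-SY5Y cells: 30 min compound exposure, then 90 min with acetylthiocholine and DTNB at 37 C; colour from thiocholine reports AChE activity.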

[8] = target: Acetylcholinesterase (Homo sapiens) (UniProt P22303); experiment: Acetylcholinesterase (AChE) small molecule antagonists: fluorescence cell-based qHTS assay (AID 1347398; calls by dose curve; further: nearly all actives have a fitted effect of over 50% in size; further: potency means the concentration at half of the fitted maximal effect); details: Potency: AChE activity; outcome: AChE activity
Procedure, shortened: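 Read-out is Thiolite Green fluorescence at Ex/Em = 490/520 nm, formed by reaction with thiocholine released when cellular AChE in SH-SY5Y cells hydrolyzes acetylthiocholine. Compounds were preincubated 30 min at 37 C before substrate.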

[9] = target: Acetylcholinesterase (Homo sapiens) (UniProt P22303); experiment: Acetylcholinesterase (AChE) small molecule antagonists: enzyme-based qHTS assay with human liver microsomes (AID 1347399; calls by dose curve; further: nearly all actives have a fitted effect of over 60% in size; further: potency means the concentration at half of the fitted maximal effect); details: Potency: qHTS inhibition; outcome: qHTS inhibition
Procedure, shortened: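 Recombinant human AChE (50 mU/mL in the enzyme mix) and human liver microsomes (0.25 mg/mL final) were preincubated with compound and NADPH (0.25 mg/mL final) for 30 min at 37 C. Acetylthiocholine/DTNB was then added; thiocholine was read colorimetrically after 10 min at room temperature.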

[10] = target: Cytochrome P450 2D6 (Homo sapiens) (UniProt P10635); experiment: Cytochrome P450 Family 2 Subfamily D Member 6 (CYP2D6) small molecule antagonists: luciferase reporter qHTS assay (AID 1671196); further: nearly all actives have a fitted effect of over 50% in size; further: potency means the concentration at half of the fitted maximal effect
Sequence of Cytochrome P450 2D6 (Homo sapiens) (P10635 whole entry, looked up): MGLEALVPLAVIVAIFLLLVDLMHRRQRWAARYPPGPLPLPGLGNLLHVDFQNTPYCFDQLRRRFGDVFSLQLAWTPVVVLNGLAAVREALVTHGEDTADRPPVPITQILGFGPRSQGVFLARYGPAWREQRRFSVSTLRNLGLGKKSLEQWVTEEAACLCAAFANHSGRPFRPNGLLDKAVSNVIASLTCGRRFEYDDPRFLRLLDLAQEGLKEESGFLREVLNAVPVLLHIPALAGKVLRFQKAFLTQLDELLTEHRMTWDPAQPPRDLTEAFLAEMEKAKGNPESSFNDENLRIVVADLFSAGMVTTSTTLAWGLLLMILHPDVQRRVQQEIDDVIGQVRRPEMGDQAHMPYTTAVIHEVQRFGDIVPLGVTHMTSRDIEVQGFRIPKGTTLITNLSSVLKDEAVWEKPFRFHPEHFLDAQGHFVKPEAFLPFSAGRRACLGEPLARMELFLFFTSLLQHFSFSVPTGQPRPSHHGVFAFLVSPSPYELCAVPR
Procedure, shortened: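 Inhibition of CYP2D6 was gauged by loss of luminescence, since light produced tracks the luciferin generated from a proluciferin substrate. A 10 min room-temperature preincubation preceded 1 h NADPH-supported turnover.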

[11] = target: Cytochrome P450 2C9 (Homo sapiens) (UniProt P11712); experiment: Cytochrome P450 Family 2 Subfamily C Member 9 (CYP2C9) small molecule antagonists: luciferase reporter qHTS assay (AID 1671198); further: nearly all actives have a fitted effect of over 50% in size; further: potency means the concentration at half of the fitted maximal effect
Sequence of Cytochrome P450 2C9 (Homo sapiens) (P11712 whole entry, looked up): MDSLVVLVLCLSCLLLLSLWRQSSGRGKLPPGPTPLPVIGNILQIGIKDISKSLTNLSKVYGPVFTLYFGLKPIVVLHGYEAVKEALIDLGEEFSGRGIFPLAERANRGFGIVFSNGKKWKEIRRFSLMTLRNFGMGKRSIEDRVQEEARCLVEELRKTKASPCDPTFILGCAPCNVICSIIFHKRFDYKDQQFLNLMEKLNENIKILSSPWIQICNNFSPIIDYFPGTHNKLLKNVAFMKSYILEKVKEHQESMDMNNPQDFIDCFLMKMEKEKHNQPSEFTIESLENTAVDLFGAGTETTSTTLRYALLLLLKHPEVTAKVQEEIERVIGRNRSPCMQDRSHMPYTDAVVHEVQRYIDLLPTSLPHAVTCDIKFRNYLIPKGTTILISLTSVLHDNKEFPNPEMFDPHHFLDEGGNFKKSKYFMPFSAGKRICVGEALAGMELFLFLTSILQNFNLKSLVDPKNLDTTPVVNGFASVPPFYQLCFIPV
Procedure, shortened: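 Enzyme-substrate mix preincubated with compound 10 min at room temperature; reaction started with NADPH regeneration solution, 1 h 37C. Luminescent luciferin product read after 20 min detection reagent.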

[12] = target: Voltage-gated inwardly rectifying potassium channel KCNH2 (Homo sapiens) (UniProt Q12809); experiment: Human Ether-a-go-go-Related Gene (hERG) channel small molecule antagonists: fluorescence cell-based qHTS assay (AID 1671200); further: nearly all actives have a fitted effect of over 50% in size; further: potency means the concentration at half of the fitted maximal effect
Sequence of Voltage-gated inwardly rectifying potassium channel KCNH2 (Homo sapiens) (Q12809 whole entry, looked up): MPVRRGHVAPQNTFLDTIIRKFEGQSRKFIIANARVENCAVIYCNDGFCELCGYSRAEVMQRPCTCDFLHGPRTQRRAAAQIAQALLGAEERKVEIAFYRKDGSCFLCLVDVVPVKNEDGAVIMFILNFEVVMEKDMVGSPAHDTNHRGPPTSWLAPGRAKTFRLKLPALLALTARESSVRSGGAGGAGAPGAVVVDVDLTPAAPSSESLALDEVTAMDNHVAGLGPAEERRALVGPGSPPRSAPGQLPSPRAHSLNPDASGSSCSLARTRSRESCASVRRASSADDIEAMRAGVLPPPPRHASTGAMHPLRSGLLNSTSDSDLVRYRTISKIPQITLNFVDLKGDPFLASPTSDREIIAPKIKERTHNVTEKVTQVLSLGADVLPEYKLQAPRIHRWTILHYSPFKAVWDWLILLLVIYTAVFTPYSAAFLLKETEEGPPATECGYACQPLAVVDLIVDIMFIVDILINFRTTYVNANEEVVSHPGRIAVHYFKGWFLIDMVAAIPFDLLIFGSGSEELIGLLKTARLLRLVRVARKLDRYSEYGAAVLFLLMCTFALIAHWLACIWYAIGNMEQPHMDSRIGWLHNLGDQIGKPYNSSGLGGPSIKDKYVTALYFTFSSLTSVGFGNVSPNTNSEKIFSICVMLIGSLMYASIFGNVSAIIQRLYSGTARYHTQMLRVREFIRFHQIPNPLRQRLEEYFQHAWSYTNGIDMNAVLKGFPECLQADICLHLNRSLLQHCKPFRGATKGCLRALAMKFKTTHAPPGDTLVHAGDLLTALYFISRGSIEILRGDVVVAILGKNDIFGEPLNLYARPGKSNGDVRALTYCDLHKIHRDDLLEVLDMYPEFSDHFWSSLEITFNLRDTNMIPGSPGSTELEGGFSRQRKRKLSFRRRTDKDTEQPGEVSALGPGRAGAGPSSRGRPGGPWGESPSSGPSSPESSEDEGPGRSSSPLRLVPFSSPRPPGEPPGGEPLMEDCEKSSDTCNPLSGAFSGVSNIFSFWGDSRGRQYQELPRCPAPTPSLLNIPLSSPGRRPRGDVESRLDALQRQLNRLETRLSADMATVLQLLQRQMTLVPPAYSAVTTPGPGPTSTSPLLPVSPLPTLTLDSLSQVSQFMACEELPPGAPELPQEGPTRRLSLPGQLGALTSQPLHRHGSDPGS
Procedure, shortened: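 First, 1000 cells per well are seeded and cultured overnight at 37 C. Next, FluxOR II dye is loaded for 1 h at room temperature, protected from light. After 10 more minutes, stimulus is added and fluorescence is read.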

[13] = target: Cytochrome P450 3A4 (Homo sapiens) (UniProt P08684); experiment: Cytochrome P450 Family 3 Subfamily A Member 4 (CYP3A4) small molecule antagonists: luciferase reporter qHTS assay (AID 1671201); further: nearly all actives have a fitted effect of over 50% in size; further: potency means the concentration at half of the fitted maximal effect
Sequence of Cytochrome P450 3A4 (Homo sapiens) (P08684 whole entry, looked up): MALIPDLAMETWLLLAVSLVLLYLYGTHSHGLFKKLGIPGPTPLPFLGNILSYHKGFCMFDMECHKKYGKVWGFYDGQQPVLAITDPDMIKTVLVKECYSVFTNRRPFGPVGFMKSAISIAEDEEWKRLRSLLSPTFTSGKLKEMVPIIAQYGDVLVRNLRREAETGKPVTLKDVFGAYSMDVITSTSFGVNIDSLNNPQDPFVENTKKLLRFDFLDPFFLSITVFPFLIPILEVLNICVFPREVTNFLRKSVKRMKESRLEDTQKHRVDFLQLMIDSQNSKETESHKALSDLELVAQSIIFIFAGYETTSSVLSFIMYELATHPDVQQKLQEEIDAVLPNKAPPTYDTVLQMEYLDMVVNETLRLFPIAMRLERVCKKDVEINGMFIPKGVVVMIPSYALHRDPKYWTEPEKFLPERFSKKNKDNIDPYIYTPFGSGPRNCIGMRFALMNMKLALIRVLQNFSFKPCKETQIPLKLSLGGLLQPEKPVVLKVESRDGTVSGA
Procedure, shortened: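 Enzyme and proluciferin substrate are mixed with test chemicals for 10 min, then NADPH regeneration system drives turnover for 1 h at room temperature. A detection reagent halts the reaction; luminescence after 20 min gives relative activity.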

[14] = target: Acetylcholinesterase (Homo sapiens) (UniProt P22303); experiment: Acetylcholinesterase (AChE) small molecule antagonists: enzyme-based qHTS assay (AID 1347397; calls by dose curve; further: nearly all actives have a fitted effect of over 55% in size; further: potency means the concentration at half of the fitted maximal effect); details: Potency: AChE enzyme activity inhibition; outcome: AChE enzyme activity inhibition
Procedure, shortened: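 rhAChE 50 mU/mL (dispensed) + cpd or DMSO, 30 min RT; add DTNB/acetylthiocholine cocktail, 10 min RT; colorimetric thiocholine readout. qHTS, 1536-well format.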

[15] = target: Cytochrome P450 1A2 (Homo sapiens) (UniProt P05177); experiment: Cytochrome P450 Family 1 Subfamily A Member 2 (CYP1A2) small molecule antagonists: luciferase reporter qHTS assay (AID 1671199); further: nearly all actives have a fitted effect of over 50% in size; further: potency means the concentration at half of the fitted maximal effect
Sequence of Cytochrome P450 1A2 (Homo sapiens) (P05177 whole entry, looked up): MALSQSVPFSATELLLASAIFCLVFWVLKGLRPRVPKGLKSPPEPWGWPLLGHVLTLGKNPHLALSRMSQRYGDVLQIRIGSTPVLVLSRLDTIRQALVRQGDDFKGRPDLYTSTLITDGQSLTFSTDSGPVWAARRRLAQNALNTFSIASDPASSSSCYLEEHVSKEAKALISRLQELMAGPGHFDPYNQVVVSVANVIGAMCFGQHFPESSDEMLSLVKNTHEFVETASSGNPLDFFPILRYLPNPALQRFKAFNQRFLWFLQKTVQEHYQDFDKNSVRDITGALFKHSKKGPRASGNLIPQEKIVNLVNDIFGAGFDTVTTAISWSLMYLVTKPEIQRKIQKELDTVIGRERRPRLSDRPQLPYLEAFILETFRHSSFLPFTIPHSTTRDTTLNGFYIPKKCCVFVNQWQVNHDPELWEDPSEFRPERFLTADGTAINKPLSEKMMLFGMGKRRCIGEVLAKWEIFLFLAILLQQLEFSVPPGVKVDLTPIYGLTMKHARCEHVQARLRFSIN
Procedure, shortened: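 Signal from luciferin formed by CYP1A2 from a proluciferin substrate is read as luminescence, expressed in relative luminescence units. Compounds sit with enzyme 10 min, NADPH-driven reaction runs 1 h, all at room temperature.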

[16] = target: Cytochrome P450 2C19 (Homo sapiens) (UniProt P33261); experiment: Cytochrome P450 Family 2 Subfamily C Member 19 (CYP2C19) small molecule antagonists: luciferase reporter qHTS assay (AID 1671197); further: nearly all actives have a fitted effect of over 65% in size; further: potency means the concentration at half of the fitted maximal effect
Sequence of Cytochrome P450 2C19 (Homo sapiens) (P33261 whole entry, looked up): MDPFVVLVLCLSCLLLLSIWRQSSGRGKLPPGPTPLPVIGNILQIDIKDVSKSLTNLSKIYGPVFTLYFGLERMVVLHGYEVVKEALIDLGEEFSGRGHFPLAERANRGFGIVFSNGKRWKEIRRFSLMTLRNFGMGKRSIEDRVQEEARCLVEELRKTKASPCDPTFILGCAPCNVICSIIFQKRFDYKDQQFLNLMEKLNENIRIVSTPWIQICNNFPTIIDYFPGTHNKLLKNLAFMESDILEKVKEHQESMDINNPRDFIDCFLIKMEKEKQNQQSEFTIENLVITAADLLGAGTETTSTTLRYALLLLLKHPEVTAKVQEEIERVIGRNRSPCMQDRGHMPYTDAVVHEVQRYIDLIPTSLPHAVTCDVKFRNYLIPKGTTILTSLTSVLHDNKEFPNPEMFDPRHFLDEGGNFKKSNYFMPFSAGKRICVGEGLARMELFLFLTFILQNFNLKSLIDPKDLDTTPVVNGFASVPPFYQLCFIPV
Procedure, shortened: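 Relative luminescence units recorded 20 min after the detection reagent stopped a 1 h, 37C CYP2C19 reaction on proluciferin substrate, which was started by NADPH regeneration following 10 min room-temperature compound preincubation; ketoconazole positive control.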

ClCc1ccccc1Cl
Potency [1]: inactive | Potency [2]: inactive | Potency [3]: inactive | Potency [4]: inactive | Potency [5]: inactive | Potency [6]: inactive | Potency [7]: inactive | Potency [8]: inactive | Potency [9]: inactive | Potency [10]: inactive | Potency [11]: inactive | Potency [12]: inactive | Potency [13]: inactive

CC(C)OC(=O)Cc1ccccc1
Potency [1]: inactive | Potency [2]: inactive | Potency [3]: inactive | Potency [4]: inactive | Potency [5]: inactive | Potency [6]: inactive | Potency [7]: inactive | Potency [14]: inactive | Potency [8]: inactive | Potency [9]: inactive | Potency [11]: inactive | Potency [12]: inactive | Potency [13]: inactive

Nc1cccc2ccccc12
Potency [1]: inactive | Potency [2]: inactive | Potency [3]: inactive | Potency [4]: inactive | Potency [5]: inactive | Potency [7]: inactive | Potency [14]: inactive | Potency [8]: inactive | Potency [9]: inactive | Potency [10]: 31.9 µM (active) and 31.7 µM (active) | Potency [11]: 35.8 µM (active) and 50.2 µM (active) | Potency [12]: inactive | Potency [13]: 35.6 µM (active)

CCCN(CCC)c1c([N+](=O)[O-])cc(C(C)C)cc1[N+](=O)[O-]
Potency [1]: inactive | Potency [2]: inactive | Potency [3]: inactive | Potency [4]: inactive | Potency [5]: inactive | Potency [7]: inactive | Potency [14]: inactive | Potency [8]: inactive | Potency [9]: inactive | Potency [10]: inactive | Potency [11]: 27.7 µM (active) and 31.7 µM (active) | Potency [15]: 27.7 µM (active) and 35.6 µM (active) | Potency [12]: inactive

CC(C)(C#N)C(C)(C)C#N
Potency [1]: inactive | Potency [2]: inactive | Potency [4]: inactive | Potency [5]: inactive | Potency [6]: inactive | Potency [7]: inactive | Potency [14]: inactive | Potency [8]: inactive | Potency [9]: inactive | Potency [10]: inactive | Potency [16]: inactive | Potency [11]: inactive | Potency [12]: inactive | Potency [13]: inactive

CC(Oc1cc(Cl)c(Cl)cc1Cl)C(=O)O (stereo not given)
Potency [1]: inactive | Potency [2]: inactive | Potency [3]: inactive | Potency [4]: inactive | Potency [5]: inactive | Potency [7]: inactive | Potency [14]: inactive | Potency [8]: inactive | Potency [9]: inactive | Potency [10]: inactive | Potency [11]: 31.8 µM (active) | Potency [12]: inactive | Potency [13]: inactive

C[C@@H]1C[C@@H]([C@H](O)CC2CC(=O)NC(=O)C2)C(=O)[C@@H](C)C1
Potency [1]: 342 nM (active) and 1.22 µM (active) and 1.19 µM (active) | Potency [2]: inactive | Potency [3]: 24.2 nM (active) and 68.6 nM (active) and 188 nM (active) | Potency [4]: inactive | Potency [5]: 121 nM (active) and 1.72 µM (active) and 750 nM (active) | Potency [12]: inactive

CC(C)(C)CC(C)(C)c1ccc(O)cc1
Potency [1]: 54.5 µM (active) | Potency [2]: 51.4 µM (active) | Potency [3]: 50 µM (active) | Potency [4]: 51.4 µM (active) | Potency [5]: 61.1 µM (active) | Potency [7]: 39.9 µM (active) and inactive | Potency [14]: inactive | Potency [8]: 31.7 µM (active) and inactive | Potency [9]: inactive | Potency [10]: 39.9 µM (active) and inactive | Potency [16]: inactive | Potency [11]: 22.4 µM (active) and 15.5 µM (active) | Potency [12]: 40 µM (active) | Potency [13]: inactive

CNC(=O)Oc1cccc(N=CN(C)C)c1
Potency [1]: inactive | Potency [2]: inactive | Potency [4]: inactive | Potency [5]: inactive | Potency [6]: inactive | Potency [7]: 3.99 µM (active) | Potency [14]: 20 µM (active) | Potency [8]: 3.56 µM (active) | Potency [9]: 63.3 µM (active) | Potency [10]: 79.6 µM (active) | Potency [16]: 79.6 µM (active) | Potency [11]: 79.6 µM (active) | Potency [12]: inactive | Potency [13]: inactive

CCCC[N+](CCCC)(CCCC)CCCC
Potency [1]: inactive | Potency [2]: inactive | Potency [3]: inactive | Potency [4]: inactive | Potency [5]: inactive | Potency [7]: 44.7 µM (active) | Potency [14]: inactive | Potency [8]: inactive | Potency [9]: inactive | Potency [10]: 0.0089 µM (active) | Potency [16]: inactive | Potency [11]: inactive | Potency [15]: inactive | Potency [13]: inactive

CCCN(CCOc1c(Cl)cc(Cl)cc1Cl)C(=O)n1ccnc1
Potency [1]: 50.1 µM (active) | Potency [2]: inactive | Potency [3]: 62.4 µM (active) | Potency [4]: inactive | Potency [5]: 62.4 µM (active) | Potency [7]: inactive | Potency [14]: inactive | Potency [9]: inactive | Potency [10]: 363 nM (active) and 1 µM (active) | Potency [16]: 22.9 nM (active) and 50.2 nM (active) | Potency [11]: 457 nM (active) and 796 nM (active) | Potency [12]: 12.6 µM (active) and 19.5 µM (active) | Potency [13]: 32.4 nM (active) and 100 nM (active)

O=[N+]([O-])/C=C/c1ccccc1
Potency [1]: 24.7 µM (active) and 19.3 µM (active) | Potency [3]: 6.97 µM (active) and 12.2 µM (active) | Potency [4]: inactive | Potency [5]: 31.1 µM (active) and 61.1 µM (active)

N#CC(C#N)=Cc1ccc(O)c(O)c1
Potency [1]: inactive | Potency [2]: inactive | Potency [4]: inactive | Potency [5]: inactive | Potency [6]: inactive | Potency [7]: inactive | Potency [14]: inactive | Potency [8]: inactive | Potency [9]: inactive | Potency [10]: inactive | Potency [16]: inactive | Potency [11]: 17.4 µM (active) | Potency [12]: inactive | Potency [13]: inactive

COC(=O)C1(O)c2ccccc2-c2ccccc21
Potency [1]: inactive | Potency [2]: inactive | Potency [3]: inactive | Potency [4]: inactive | Potency [5]: inactive | Potency [7]: inactive | Potency [8]: inactive | Potency [9]: inactive | Potency [16]: 79.6 µM (active) | Potency [15]: 25.2 µM (active)

CCCCOC(=O)CCC(=O)OCCCC
Potency [1]: inactive | Potency [2]: inactive | Potency [3]: inactive | Potency [4]: inactive | Potency [5]: inactive | Potency [7]: inactive | Potency [8]: inactive | Potency [9]: inactive | Potency [10]: inactive | Potency [15]: 20 µM (active) | Potency [12]: inactive | Potency [13]: inactive
